Test results as given in PubChem BioAssay (EPA / NIEHS).
Values joined by “and” are separate entries in the source; they are usually repeats but may differ in a detail not shown here. Identical values can stand only once. Where a structure was tested more than once in an assay, its records may differ in their call. Active and inactive are the calls of the source. The calls were made as follows: active = hit-call score of the fitted dose curve at least 0.9, where 1 is the maximum; inactive = score below 0.9.

Assays:
Details in all cases: primary human HUVEC with PBMC; actives raise or lower the signal
[1] = BSK_LPS_PGE2: BioMAP Diversity Plus: LPS Assay for Prostaglandin E2 (PGE2) Biomarker Activity (AID 2283082);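 as to AC50: secreted prostaglandin E2 measured by ELISA in LPS-stimulated co-culture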
Method in brief: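 HUVEC plus PBMC co-culture stimulated with LPS; secreted PGE2 quantified by ELISA 24 h after chemical dosing. Activity fitted bidirectionally against DMSO as negative control and baseline; parallel SRB total-protein staining served as cytotoxicity check.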

[2] = read-out: Macrophage colony-stimulating factor (MCSF), CSF1 (gene 1435); assay: BSK_LPS_MCSF: BioMAP Diversity Plus: LPS Assay for Macrophage colony-stimulating factor (MCSF) Biomarker Activity (AID 2283083)
Method in brief: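 Compound is added to a human vascular primary co-culture of umbilical vein endothelium and blood mononuclear cells. After 24 h, M-CSF is quantified by ELISA. Signal changes are fitted in both directions against DMSO.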

[3] = read-out: Tissue Factor, F3 (gene 2152); assay: BSK_LPS_TissueFactor: BioMAP Diversity Plus: LPS Assay for Tissue Factor Biomarker Activity (AID 2283084)
Method in brief: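 In this co-culture system of umbilical vein endothelium with PBMC, stimulated with LPS, cell-surface CD142 is detected by ELISA at 24 h. Endpoint values derive from bidirectional fitting, DMSO serving as baseline.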

[4] = read-out: Tumor necrosis factor (Homo sapiens) (UniProt P01375); assay: BSK_LPS_TNFa: BioMAP Diversity Plus: LPS Assay for Tumour Necrosis Factor alpha (TNFa) Biomarker Activity (AID 2283085)
Method in brief: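 Human umbilical vein endothelial cells co-cultured with PBMC were exposed to test chemical and TNFa measured by ELISA 24 h after dosing. Bidirectional curve fitting was done relative to DMSO as negative control and baseline.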

[5] = read-out: Vascular cell adhesion molecule 1 (VCAM1), VCAM1 (gene 7412); assay: BSK_LPS_VCAM1: BioMAP Diversity Plus: LPS Assay for Vascular cell adhesion molecule 1 (VCAM1) Biomarker Activity (AID 2283086)
Method in brief: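 Human umbilical vein endothelial cells co-cultured with peripheral blood mononuclear cells under LPS stimulation were exposed to test chemical for 24 h. VCAM-1 levels were then measured by ELISA, with bidirectional curve fitting relative to DMSO as negative control and baseline.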

CD38, CD38 (gene 952) = assay: BSK_SAg_CD38: BioMAP Diversity Plus: SAg Assay for CD38 Biomarker Activity (AID 2283087)
Method in brief: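 Fluorescence ELISA of cell-surface CD38 served as the read-out, with either increase or decrease fitted against DMSO controls. Cells were a human umbilical vein endothelium plus PBMC co-culture under SEB/TSST-1 stimulation, measured 24 h after dosing.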

CD40, CD40 (gene 958) = assay: BSK_SAg_CD40: BioMAP Diversity Plus: SAg Assay for CD40 Biomarker Activity (AID 2283088)
Method in brief: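 Fluorescence ELISA read-out of CD40 from umbilical vein endothelium plus peripheral blood mononuclear cells, sampled 24 h after dosing. Values come from bidirectional curve fitting with DMSO as baseline.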

[6] = read-out: E-selectin (Homo sapiens) (UniProt P16581); assay: BSK_SAg_Eselectin: BioMAP Diversity Plus: SAg Assay for Eselectin Biomarker Activity (AID 2283091)
Method in brief: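 Primary human endothelial cells and peripheral blood mononuclear cells were co-cultured and exposed to chemical for 24 hours. E-selectin levels were then quantified by ELISA, with bidirectional curve fitting normalised to DMSO controls.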

[7] = read-out: Monocyte Chemoattractant Protein-1 (MCP1), CCL2 (gene 6347); assay: BSK_SAg_MCP1: BioMAP Diversity Plus: SAg Assay for Monocyte Chemoattractant Protein-1 (MCP1) Biomarker Activity (AID 2283090)
Method in brief: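 MCP-1 levels in the endothelial–PBMC SAg co-culture were quantified by ELISA at 24 h post-dosing; both increases and decreases versus DMSO scored. Cytotoxicity monitored by SRB total protein in parallel cultures.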

CD69, CD69 (gene 969) = assay: BSK_SAg_CD69: BioMAP Diversity Plus: SAg Assay for CD69 Biomarker Activity (AID 2283089)
Method in brief: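 HUVEC co-cultured with PBMC were dosed with chemical, and CD69 was measured by ELISA with fluorescence read-out 24 h later. Bidirectional curve fitting used DMSO as negative control and activity baseline.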

E-selectin (Homo sapiens), sequence (P16581 whole entry, looked up): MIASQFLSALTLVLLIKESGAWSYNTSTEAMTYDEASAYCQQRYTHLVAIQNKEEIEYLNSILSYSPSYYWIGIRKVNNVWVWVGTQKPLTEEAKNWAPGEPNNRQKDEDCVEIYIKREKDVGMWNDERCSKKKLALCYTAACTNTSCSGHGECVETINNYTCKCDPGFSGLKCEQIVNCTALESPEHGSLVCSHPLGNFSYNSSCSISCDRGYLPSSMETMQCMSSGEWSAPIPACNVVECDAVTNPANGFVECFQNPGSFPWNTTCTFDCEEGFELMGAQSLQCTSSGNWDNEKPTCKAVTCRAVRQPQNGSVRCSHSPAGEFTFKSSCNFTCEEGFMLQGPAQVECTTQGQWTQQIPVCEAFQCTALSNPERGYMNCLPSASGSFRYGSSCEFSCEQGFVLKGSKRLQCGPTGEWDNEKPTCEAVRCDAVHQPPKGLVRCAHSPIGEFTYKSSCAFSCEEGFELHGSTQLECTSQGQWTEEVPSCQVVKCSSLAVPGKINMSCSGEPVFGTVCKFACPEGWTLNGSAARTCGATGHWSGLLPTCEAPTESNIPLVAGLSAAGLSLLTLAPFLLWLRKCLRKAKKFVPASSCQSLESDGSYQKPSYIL
Tumor necrosis factor (Homo sapiens), sequence (P01375 whole entry, looked up): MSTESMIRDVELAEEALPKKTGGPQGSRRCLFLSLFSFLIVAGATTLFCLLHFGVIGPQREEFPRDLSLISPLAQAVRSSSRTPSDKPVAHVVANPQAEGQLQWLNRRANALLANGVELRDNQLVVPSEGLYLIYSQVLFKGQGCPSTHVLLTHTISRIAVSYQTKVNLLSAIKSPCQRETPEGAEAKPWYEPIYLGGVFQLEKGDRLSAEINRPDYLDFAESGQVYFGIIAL

With `Cc1ccc(C(=O)c2ccccc2)cc1` as the compound, how does the AC50 [1] read?
Its AC50 is 1.05 µM (active).

And the outcome [2]?
The outcome was “inactive”.

What about the outcome [3] of the same compound?
The outcome was “inactive”.

What about the outcome [4] of the same compound?
Its outcome is “inactive”.

What about the outcome [5] of the same compound?
The outcome was “inactive”.

And the outcome (CD38, CD38 (gene 952))?
Its outcome is “inactive”.

What about the outcome (CD40, CD40 (gene 958)) of the same compound?
Its outcome is “inactive”.

What about the outcome [6] of the same compound?
Its outcome is “inactive”.

What does the source list for `Cc1cccc2c1ccc1ccccc12`?
outcome [1]: inactive; outcome [2]: inactive; AC50 [3]: 3.97 µM (active); outcome [4]: inactive; outcome [5]: inactive; outcome (CD38, CD38 (gene 952)): inactive; outcome (CD40, CD40 (gene 958)): inactive; outcome [6]: inactive

Which results are given for `O=C1OC2(c3ccccc31)c1cc(I)c(O)c(I)c1Oc1c2cc(I)c(O)c1I`?
AC50 [1]: 3.14 µM (active); AC50 [2]: 6.69 µM (active); AC50 [3]: 19.8 µM (active); outcome [4]: inactive; AC50 [5]: 9.02 µM (active); AC50 (CD38, CD38 (gene 952)): 7.06 µM (active); AC50 (CD40, CD40 (gene 958)): 12 µM (active); AC50 [7]: 10.2 µM (active)

Which AC50 [1] does the source give for `O=C(c1ccccc1)c1ccccc1` here?
Its AC50 is 0.569 µM (active).

And the outcome [2]?
Its outcome is “inactive”.

And the outcome [3]?
Its outcome is “inactive”.

What about the outcome [4] of the same compound?
The outcome was “inactive”.

What about the outcome [5] of the same compound?
Its outcome is “inactive”.

And the outcome (CD38, CD38 (gene 952))?
Its outcome is “inactive”.

What about the outcome (CD40, CD40 (gene 958)) of the same compound?
The outcome was “inactive”.

And the outcome [6]?
Its outcome is “inactive”.

With `COC1=CC(=O)C[C@@H](C)[C@]12Oc1c(Cl)c(OC)cc(OC)c1C2=O` as the compound, how does the outcome [1] read?
Its outcome is “inactive”.

And the outcome [2]?
The outcome was “inactive”.

And the outcome [3]?
The outcome was “inactive”.

What about the outcome [4] of the same compound?
The outcome was “inactive”.

And the outcome [5]?
The outcome was “inactive”.

And the outcome (CD38, CD38 (gene 952))?
The outcome was “inactive”.

And the outcome (CD40, CD40 (gene 958))?
Its outcome is “inactive”.

What about the outcome [6] of the same compound?
The outcome was “inactive”.

For `CCC(C)c1ccccc1O` (centres undefined), which AC50 [1] is on record?
The AC50 was 3.28 µM (active).

What about the outcome [2] of the same compound?
The outcome was “inactive”.

What about the outcome [3] of the same compound?
Its outcome is “inactive”.

What about the outcome [4] of the same compound?
Its outcome is “inactive”.

What about the outcome [5] of the same compound?
Its outcome is “inactive”.

What about the outcome (CD38, CD38 (gene 952)) of the same compound?
Its outcome is “inactive”.

And the outcome (CD40, CD40 (gene 958))?
Its outcome is “inactive”.

What about the outcome [6] of the same compound?
Its outcome is “inactive”.

Which results are given for `CCCCCCCCCCCCCCC`?
outcome [1]: inactive; outcome [2]: inactive; outcome [3]: inactive; outcome [4]: inactive; outcome [5]: inactive; outcome (CD38, CD38 (gene 952)): inactive; outcome (CD40, CD40 (gene 958)): inactive; outcome (CD69, CD69 (gene 969)): inactive; outcome [7]: inactive; outcome [6]: inactive

For `C[C@]12CC[C@@H]3c4ccc(O)cc4CC[C@H]3[C@@H]1C[C@@H](O)[C@@H]2O`, which outcome [1] is on record?
Its outcome is “inactive”.

What about the outcome [2] of the same compound?
The outcome was “inactive”.

And the outcome [3]?
Its outcome is “inactive”.

What about the outcome [4] of the same compound?
The outcome was “inactive”.

What about the outcome [5] of the same compound?
Its outcome is “inactive”.

What about the outcome (CD38, CD38 (gene 952)) of the same compound?
Its outcome is “inactive”.

And the outcome (CD40, CD40 (gene 958))?
The outcome was “inactive”.

And the outcome [6]?
The outcome was “inactive”.

Which results are given for `CC(=O)Nc1ccc(O)cc1`?
outcome [1]: inactive; outcome [2]: inactive; outcome [3]: inactive; outcome [4]: inactive; outcome [5]: inactive; outcome (CD40, CD40 (gene 958)): inactive

What does the source list for `O=P(O)(O)CCC(F)(F)C(F)(F)C(F)(F)C(F)(F)C(F)(F)C(F)(F)C(F)(F)C(F)(F)F`?
AC50 [1]: 30 µM (active); outcome [1]: inactive; AC50 [2]: 27.7 µM (active) and 30 µM (active); outcome [3]: inactive; outcome [4]: inactive; outcome [5]: inactive; AC50 (CD40, CD40 (gene 958)): 30 µM (active); outcome (CD40, CD40 (gene 958)): inactive; outcome [6]: inactive

What does the source list for `CC1=NN(c2ccccc2)C(=O)C1`?
outcome [1]: inactive; outcome [2]: inactive; outcome [3]: inactive; outcome [4]: inactive; outcome [5]: inactive; outcome (CD40, CD40 (gene 958)): inactive; outcome (CD69, CD69 (gene 969)): inactive; outcome [7]: inactive; outcome [6]: inactive

Which results are given for `O=C(CC(=O)C(F)(F)C(F)(F)C(F)(F)F)c1cccs1`?
outcome [1]: inactive; AC50 [2]: 30 µM (active); outcome [2]: inactive; AC50 [3]: 10.4 µM (active); outcome [3]: inactive; AC50 [4]: 15.2 µM (active); outcome [4]: inactive; AC50 [5]: 45.7 µM (active) and 46.4 µM (active); AC50 (CD40, CD40 (gene 958)): 17 µM (active) and 16.2 µM (active); AC50 [6]: 30 µM (active) and 43.1 µM (active)

What does the source list for `COc1cccc(O)c1`?
outcome [1]: inactive; outcome [2]: inactive; outcome [3]: inactive; outcome [4]: inactive; outcome [5]: inactive; outcome (CD40, CD40 (gene 958)): inactive; outcome (CD69, CD69 (gene 969)): inactive; outcome [7]: inactive; outcome [6]: inactive
